According to PubChem BioAssay AID1159580 (chemical genetic matrix, 2015):
About 2,000 (36%) of roughly 5,500 compounds were called active. Another 18% or so got no clear call; they are omitted. Cut-off read from the data, not from the text of the source: active = normalized growth mostly below about 0.91 (no sharp cut-off); inconclusive = no clear call, values can overlap the other calls; inactive = mostly above about 0.92. This is one part of the list.

Assay: chemical genetic growth profiling, strain panel (AID 1159580);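 note: tested at 20 µM; growth read once vehicle control cultures reached saturation at 30 °C; 1 = growth at the plate median or of vehicle wells; lower values mean less growth of the strain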
Settings: S. cerevisiae deletion strains, growth OD
[1] = locus YAR019C, strain CDC15, hits give low values
[2] = locus YBL105C, strain PKC1, hits give low values
[3] = locus YBR135W, strain CKS1, hits give low values
[4] = locus YBR136W, strain MEC1, hits give low values
[5] = locus YBR160W, strain CDC28, hits give low values
[6] = locus YDL017W, strain CDC7, hits give low values
[7] = locus YDL028C, strain MPS1, hits give low values
[8] = locus YDL101C, strain DUN1, hits give low values
[9] = locus YDL108W, strain KIN28, hits give low values
[10] = locus YDL132W, strain cdc53, hits give low values
[11] = locus YDL214C, strain PRR2, hits give low values
[12] = locus YDR052C, strain DBF4, hits give low values
[13] = locus YDR054C, strain cdc34, hits give low values
[14] = locus YDR226W, strain ADK1, hits give low values
[15] = locus YDR477W, strain SNF1, hits give low values
[16] = locus YER123W, strain YCK3, hits give low values
[17] = locus YER133W, strain GLC7, hits give low values
[18] = locus YFL009W, strain cdc4, hits give low values
[19] = locus YFL029C, strain CAK1, hits give low values
[20] = locus YFR003C, strain YPI1, hits give low values
[21] = locus YFR019W, strain FAB1, hits give low values
[22] = locus YFR028C, strain CDC14, hits give low values
[23] = locus YGR040W, strain KSS1, hits give low values
[24] = locus YGR052W, strain FMP48, hits give low values
[25] = locus YGR092W, strain DBF2, hits give low values
[26] = locus YHR030C, strain SLT2, hits give low values
[27] = locus YHR079C, strain IRE1, hits give low values
[28] = locus YHR082C, strain KSP1, hits give low values
[29] = locus YHR205W, strain SCH9, hits give low values
[30] = locus YIL147C, strain SLN1, hits give low values
[31] = locus YJL095W, strain BCK1, hits give low values
[32] = locus YJL128C, strain PBS2, hits give low values
[33] = locus YJL157C, strain FAR1, hits give low values
[34] = locus YJR016C, strain ILV3, hits give low values
[35] = locus YJR066W, strain TOR1 (second series), hits give low values
[36] = locus YJR066W, strain TOR1, hits give low values
[37] = locus YKL048C, strain ELM1, hits give low values
[38] = locus YKL067W, strain YNK1, hits give low values
[39] = locus YKL101W, strain HSL1, hits give low values
[40] = locus YKL193C, strain SDS22, hits give low values
[41] = locus YKL203C, strain TOR2, hits give low values
[42] = locus YLR113W, strain HOG1, hits give low values
[43] = locus YLR133W, strain CKI1, hits give low values
[44] = locus YLR403W, strain SFP1, hits give low values
[45] = locus YML070W, strain DAK1, hits give low values
[46] = locus YMR001C, strain CDC5, hits give low values
[47] = locus YMR205C, strain PFK2 (second series), hits give low values
[48] = locus YMR277W, strain FCP1, hits give low values
[49] = locus YNL006W, strain LST8, hits give low values
[50] = locus YNL020C, strain ARK1, hits give low values
[51] = locus YNL161W, strain CBK1, hits give low values
[52] = locus YNL183C, strain NPR1, hits give low values
[53] = locus YNL207W, strain RIO2, hits give low values
[54] = locus YNL222W, strain SSU72, hits give low values
[55] = locus YNL307C, strain MCK1 (second series), hits give low values
[56] = locus YOL078W, strain AVO1, hits give low values
[57] = locus YOL136C, strain PFK27, hits give low values
[58] = locus YOR061W, strain CKA2, hits give low values
[59] = locus YOR119C, strain RIO1, hits give low values
[60] = locus YOR231W, strain MKK1, hits give low values
[61] = locus YOR329C, strain SCD5, hits give low values
[62] = locus YPL031C, strain PHO85, hits give low values
[63] = locus YPL153C, strain RAD53, hits give low values
[64] = locus YPL204W, strain HRR25, hits give low values
[65] = locus YPL209C, strain IPL1, hits give low values
[66] = locus YPL256C, strain CLN2, hits give low values
[67] = locus YPR025C, strain CCL1, hits give low values
[68] = locus YPR106W, strain ISR1, hits give low values
[69] = locus YPR111W, strain DBF20, hits give low values
[70] = strain NNK1, hits give low values
[71] = strain TSCII, hits give low values

Measured: normalized growth

COc1cc(C(=O)Oc2c(Cl)cc(Cl)cc2C=Nc2cccc(C(F)(F)F)c2)cc(OC)c1OC
inactive: [1] 0.977 | [2] 0.976 | [3] 0.971 | [4] 0.973 | [5] 0.968 | [6] 0.974 | [7] 0.962 | [8] 0.986 | [9] 0.966 | [10] 0.963 | [12] 0.983 | [13] 0.959 | [14] 0.965 | [18] 0.957 | [19] 0.978 | [20] 0.972 | [22] 0.951 | [30] 0.972 | [32] 0.917 | [34] 0.986 | [35] 0.775 | [40] 0.971 | [46] 0.975 | [48] 0.97 | [49] 0.981 | [51] 0.977 | [53] 0.982 | [54] 0.969 | [56] 0.969 | [61] 0.978 | [65] 0.976 | [67] 0.966 | [68] 0.965 | [69] 0.931 | [70] 0.98 | [71] 0.967
active: [11] 0.627 | [15] 0.589 | [16] 0.422 | [17] 0.585 | [21] 0.702 | [23] 0.636 | [24] 0.556 | [25] 0.308 | [26] 0.363 | [27] 0.388 | [28] 0.484 | [29] 0.465 | [31] 0.421 | [33] 0.617 | [36] 0.368 | [37] 0.78 | [38] 0.605 | [39] 0.648 | [41] 0.693 | [42] 0.488 | [43] 0.626 | [44] 0.473 | [45] 0.583 | [47] 0.656 | [50] 0.594 | [52] 0.497 | [55] 0.555 | [57] 0.548 | [58] 0.576 | [59] 0.597 | [60] 0.465 | [62] 0.574 | [63] 0.578 | [64] 0.562 | [66] 0.443

COc1cc(N=Cc2ccc3c(c2)OCO3)c(OC)cc1Cl
inactive: locus YAL013W, strain DEP1, hits give low values 1.01 | locus YBR229C, strain ROT2, hits give low values 1.01 | locus YCL061C, strain MRC1, hits give low values 1 | [8] 0.984 | locus YDR150W, strain NUM1, hits give low values 0.91 | locus YEL061C, strain CIN8, hits give low values 1.04 | locus YGR078C, strain PAC10, hits give low values 0.994 | locus YGR229C, strain SMI1, hits give low values 1.01 | [26] 0.982 | locus YHR087W, strain rtc3, hits give low values 0.989 | locus YJR043C, strain POL32, hits give low values 1 | locus YJR075W, strain HOC1, hits give low values 0.983 | locus YLR039C, strain RIC1, hits give low values 0.97 | locus YLR058C, strain SHM2 (second series), hits give low values 1 | locus YLR085C, strain ARP6, hits give low values 1.04 | locus YLR262C, strain YPT6, hits give low values 0.99 | locus YML094W, strain GIM5, hits give low values 1.02 | locus YMR219W, strain ESC1, hits give low values 0.991 | locus YMR263W, strain SAP30, hits give low values 0.939 | locus YMR307W, strain GAS1, hits give low values 1.05 | locus YNL128W, strain TEP1, hits give low values 1.01 | locus YNL153C, strain GIM3, hits give low values 0.988 | locus YNL298W, strain CLA4 (second series), hits give low values 1.01 | locus YNL322C, strain KRE1, hits give low values 1 | locus YNR030W, strain Alg12, hits give low values 1.01 | locus YPL055C, strain LGE1, hits give low values 0.998 | locus YPL241C, strain CIN2, hits give low values 1.02 | locus YPR135W, strain CTF4, hits give low values 0.973

COc1cc(N=Cc2cc(Cl)cc(Cl)c2OS(=O)(=O)c2ccc(C)cc2)c(OC)cc1Cl
inactive: [1] 0.935 | [2] 0.948 | [3] 0.943 | [4] 0.944 | [5] 0.927 | [6] 0.957 | [7] 0.921 | [8] 0.951 | [9] 0.936 | [10] 0.942 | [11] 0.891 | [12] 0.958 | [13] 0.947 | [14] 0.946 | [15] 0.914 | [16] 0.896 | [17] 0.929 | [18] 0.926 | [19] 0.932 | [20] 0.952 | [21] 0.955 | [22] 0.919 | [23] 0.918 | [24] 0.917 | [25] 0.849 | [27] 0.794 | [28] 0.829 | [29] 0.846 | [30] 0.949 | [31] 0.903 | [32] 0.884 | [33] 0.928 | [34] 0.963 | [35] 0.943 | [36] 0.805 | [37] 0.939 | [38] 0.897 | [39] 0.902 | [40] 0.946 | [41] 0.991 | [43] 0.906 | [44] 0.911 | [45] 0.902 | [46] 0.934 | [47] 0.923 | [48] 0.922 | [49] 0.955 | [50] 0.903 | [51] 0.95 | [52] 0.941 | [53] 0.952 | [54] 0.92 | [55] 0.921 | [56] 0.94 | [57] 0.881 | [58] 0.945 | [59] 0.924 | [60] 0.845 | [61] 0.958 | [62] 0.926 | [63] 0.911 | [64] 0.906 | [65] 0.947 | [67] 0.948 | [68] 0.942 | [69] 0.901 | [70] 0.943 | [71] 0.935
active: [26] 0.651 | [42] 0.85 | [66] 0.86

COc1cc(N=Cc2cc(Cl)cc(Cl)c2OC(=O)c2cc(OC)c(OC)c(OC)c2)c(OC)cc1Cl
active: [11] 0.369 | [15] 0.31 | [16] 0.212 | [17] 0.398 | [21] 0.34 | [23] 0.381 | [24] 0.235 | [25] 0.183 | [26] 0.145 | [27] 0.161 | [28] 0.176 | [29] 0.202 | [31] 0.177 | [33] 0.32 | [35] 0.463 | [36] 0.148 | [37] 0.458 | [38] 0.392 | [39] 0.346 | [41] 0.345 | [42] 0.243 | [43] 0.354 | [44] 0.244 | [45] 0.317 | [47] 0.421 | [50] 0.335 | [52] 0.235 | [55] 0.238 | [57] 0.273 | [58] 0.346 | [59] 0.307 | [60] 0.207 | [62] 0.292 | [63] 0.279 | [64] 0.312 | [66] 0.215
inactive: [1] 0.965 | [2] 0.977 | [3] 0.969 | [4] 0.974 | [5] 0.968 | [6] 0.981 | [7] 0.959 | [8] 0.962 | [9] 0.945 | [10] 0.966 | [12] 0.989 | [13] 0.98 | [14] 0.947 | [18] 0.956 | [19] 0.971 | [20] 0.975 | [22] 0.962 | [30] 0.977 | [32] 0.937 | [34] 0.987 | [40] 0.972 | [46] 0.963 | [48] 0.954 | [49] 0.982 | [51] 0.98 | [53] 0.977 | [54] 0.958 | [56] 0.969 | [61] 0.981 | [65] 0.977 | [67] 0.974 | [68] 0.962 | [69] 0.943 | [70] 0.98 | [71] 0.96
